PubChem BioAssay (EPA / NIEHS)
Calls of active or inactive are those of the source. Rule for the calls: active = hit-call score of the fitted dose curve at least 0.9, where 1 is the maximum; inactive = score below 0.9.

experiment: ATG_M_61_CIS: Attagene CIS-FACTORIAL HepG2 Assay for M61 Transcription Factor (Internal Marker) (AID 2282937); details: HepG2 Attagene CIS-FACTORIAL M61 internal marker reporter; actives raise or lower the signal
Method: ATG_CIS is a cell-based, multiplexed-readout assay that uses HepG2, a human liver cell line, with measurements taken at 24 hours after chemical dosing in a 24-well plate.ATG_M_61_CIS is one of 52 assay component(s) measured or calculated from the ATG_CIS assay. It is designed to make measurements of mRNA induction, a form of inducible reporter, as detected with fluorescence intensity signals by Reverse transcription polymerase chain reaction (RT-PCR) and Capillary electrophoresis technology.Data from the assay component ATG_M_61_CIS was analyzed into 1 assay endpoint. This assay endpoint, ATG_M_61_CIS, was analyzed with bidirectional fitting relative to DMSO as the negative control and baseline of activity. Using a type of inducible reporter, measures of mRNA for gain or loss-of-signal activity can be used to understand the background control at the transcription factor-level as they relate to the gene . Furthermore, this assay endpoint can be referred to as a secondary readout, because this assay has produced multiple assay endpoints where this one serves a background control function. To generalize the intended target to other relatable targets, this assay endpoint is annotated to the background measurement intended target family, where the subfamily is internal marker.
Human liver HepG2 cells are transiently transfected with multiple reporter transcription units (MRTUs) in 6-well plates using FuGene 6 reagent (Roche; 3 ml FuGene/1 mg DNA). The MRTU constructs are regulated by a cis-regulating element (promoter). […] A major difference between the CIS and TRANS system is that in CIS activities of endogenous TFs are measured, whereas the TRANS assay evaluates changes in activities of exogenous, chimeric NR-Gal4 proteins. […] At the end of 24 hour incubation, total RNA was isolated using TriZol reagent (Invitrogen). The isolated RNA is then reverse-transcribed using oligo(dT) primer and Mo-MLV reverse transcriptase (Invitrogen) with DNAse I (Ambion) treatment for 30 min. The one-tenth of the produced cDNA was amplified by PCR using Taq DNA polymerase (Invitrogen) and two reporter sequence-specific primers. The PCR products were fluorescently labeled by primer extension with 6-arboxyfluorescein (6-FAM) 5'-labeled reporter sequence-specific primer (2 min at 95 C, 20 s at 68 C and 10 min at 72 C) and these products were digested with 5U of HpaI (New England Biolabs) for 2h at 37 C. The fragments were purified using Qiaquick PCR columns (Qiagen), analyzed on an ABI 3130xL genetic analyzer (Applied Biosystems) with peak positions identified by using a set of X-rhodamine (ROX)-labeled MapMarker1000 molecular weight standards (BioVentures). The raw capillary electrophoresis data was processed using Attagraph software (Attagene).

SMILES | outcome
O=C1CCCCC1 | inactive
O=C(O)c1cccnc1 | inactive
O=C(O)CN(CC(=O)O)CC(=O)O | inactive
CC(COCC(C)OC(=O)c1ccccc1)OC(=O)c1ccccc1 (stereo not given) | inactive
NC=O | inactive
c1ccc2occc2c1 | inactive
CC1(C)C(=O)NC(=O)N1CO | inactive
Cc1cc(SC2=C(O)C[C@@](CCc3ccc(N)cc3)(C(C)C)OC2=O)c(C(C)(C)C)cc1CO | inactive
C=CCc1ccc(OC)c(OC)c1 | inactive
Cc1c(C)c2c(c(C)c1O)CCC(C)(COc1ccc(CC3SC(=O)NC3=O)cc1)O2 (stereo not given) | inactive
CN(C)C(=O)NC1(c2ccccc2)CCN(CC[C@@]2(c3ccc(F)c(F)c3)CN(C(=O)c3ccccc3)CCO2)CC1 | inactive
Cc1ccc(C(C)(C)C)c(O)c1 | inactive
Oc1ccc(O)cc1 | inactive
O=[Si]=O | inactive
S=c1[nH]c2ccccc2s1 | inactive
C/C=C/C=C/C(=O)O | inactive
Nc1nc(=S)c2[nH]cnc2[nH]1 | inactive
CCCCCCCCCCCCCCOS(=O)(=O)O | inactive
CC(=O)OCC(COC(C)=O)OC(C)=O | inactive
O=C(NS(=O)(=O)/C=C/c1cccs1)c1ccc(F)cc1Br | inactive

SMILES | outcome
CSc1ccc(Oc2ccc(S(N)(=O)=O)cc2CN(C)C)cc1C | inactive
Cc1cn([C@H]2C=C[C@@H](CO)O2)c(=O)[nH]c1=O | inactive
CCCCC(CC)COP(=O)(OCC(CC)CCCC)OCC(CC)CCCC (stereo not given) | inactive
CN(C)C(=O)NC1(c2ccccc2)CCN(CCC[C@]2(c3ccc(Cl)c(Cl)c3)CCCN(C(=O)c3ccccc3)C2)CC1 | inactive
CC(N)=O | inactive
O=C(O)c1[nH]n(-c2ccc(S(=O)(=O)O)cc2)c(=O)c1N=Nc1ccc(S(=O)(=O)O)cc1 | inactive
CC(C)(C)c1ccccc1 | inactive
CC1=C(C)S(=O)(=O)CCS1(=O)=O | inactive
NC1CCCCC1 | inactive
CCCCC(CC)CO (stereo not given) | inactive
CC(=O)O | inactive
O=C1NC(=O)C(c2ccccc2)(c2ccccc2)N1 | inactive
CCCC[C@H]1CN(CC2CCOCC2)C(=O)OC12CCN(C1(C)CCN(C(=O)c3c(C)ncnc3C)CC1)CC2 | inactive
O=C(Oc1ccccc1)c1cccc(C(=O)Oc2ccccc2)c1 | inactive
C/C=C/c1ccc(OC)cc1 | inactive
CCCCOC(=O)CCCCC(=O)OCCCC | inactive
CN(C)CCCN1c2ccccc2Sc2ccc(Cl)cc21 | inactive
CCCCC(CC)COC(=O)CCCCCCCC(=O)OCC(CC)CCCC (stereo not given) | inactive
CC(C)c1cccc(C(C)C)c1NC(=O)NS(=O)(=O)c1cc(C(C)(C)O)co1 | inactive
COC(=O)CCC(=O)OC | inactive
